The list is not random: actives were taken first. Their share in the collection is about 2.4%.
Rango release inh – inhibitors of RanGTP-induced Rango-importin beta complex dissociation; O95149+P62826; Biochemical FRET Rango-importin beta, RanGTP-induced dissociation; Potency, µM (series often up to 46.1 µM); 340,000 compounds, 0.071% hits; AID 540253; calls by dose curve; further: nearly all actives have a fitted effect of over 45% in size
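Quantitative HTS using a FRET biosensor: 0.1 uM Rango, 0.25 uM importin beta, 0.6 uM Ran, 2 mM GTP, 0.2 uM RCC1 final, PBS with DTT, Tween-20 and BSA. Post-read taken 45 min after Ran addition.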
PKM2 activator – increases activity of human pyruvate kinase M2; P14618; purified PKM2, Kinase-Glo ATP luminescence, activation; response scale: 0% is enzyme alone, no compound; Potency, µM (series often up to 57.5 µM), most hits filed as activators; 260,000 compounds, 0.34% hits; further: nearly all actives have a fitted effect of over 55% in size
Target sequence (P14618 whole entry, looked up): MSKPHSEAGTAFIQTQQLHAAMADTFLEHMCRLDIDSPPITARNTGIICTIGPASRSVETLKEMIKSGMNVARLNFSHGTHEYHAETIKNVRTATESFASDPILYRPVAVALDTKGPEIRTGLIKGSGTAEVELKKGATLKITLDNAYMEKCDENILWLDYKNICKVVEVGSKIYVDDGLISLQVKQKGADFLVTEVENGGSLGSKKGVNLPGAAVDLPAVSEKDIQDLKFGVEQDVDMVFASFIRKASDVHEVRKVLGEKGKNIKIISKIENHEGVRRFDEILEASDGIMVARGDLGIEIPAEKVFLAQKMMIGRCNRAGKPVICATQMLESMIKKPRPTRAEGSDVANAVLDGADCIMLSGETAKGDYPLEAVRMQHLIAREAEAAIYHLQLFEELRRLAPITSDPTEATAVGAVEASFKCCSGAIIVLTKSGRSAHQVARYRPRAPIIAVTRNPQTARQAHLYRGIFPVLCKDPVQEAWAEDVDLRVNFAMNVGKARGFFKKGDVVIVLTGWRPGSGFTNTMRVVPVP
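Kinase-Glo luminescence reports ATP generated from ADP (0.1 mM) and PEP (0.5 mM) by purified hPK-M2 after 1 h at room temperature, pH 7.2 imidazole buffer; intermediate enzyme activity allows detecting inhibitors and activators.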
Rango-impB inh – Rango-importin beta binding inhibition; Rango CFP/YFP FRET sensor + importin beta, 45 min; 340,000 compounds, 0.031% hits; Q14974; Potency, µM (doses to about 92.2 µM); AID 540263; calls by dose curve; further: nearly all actives have a fitted effect of over 15% in size
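FRET biosensor (snurportin 1 IBB flanked by EYFP and cerulean), 50 nM, with compound 5 min, then 0.125 microM importin beta in PBS, 1 mM DTT, 0.02% Tween-20, 0.1% BSA. CFP/YFP ratio read after 45 min at room temperature; pre-read flags interference.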
Tb PFK inh – inhibitors of T. brucei phosphofructokinase. O15648. T. brucei PFK, ADP-Glo luminescence. Potency, µM (top dose mostly 57.5 µM), most hits filed as inhibitors. 330,000 compounds, 0.17% hits. AID 485367; further: nearly all actives have a fitted effect of over 60% in size
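Luminescent ADP detection (ADP-Glo, two-step: ATP depletion then ADP-to-ATP conversion for luciferase) reported PFK activity after 45 min room-temperature reaction of 1.25 nM enzyme with 0.5 mM F6P and 0.1 mM ATP at pH 8.0.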
ELG1 repair inh – blocks ELG1-dependent DNA repair in HEK293T cells | HEK293T ELG1-luciferase reporter, luminescence, 16 h; DNA damage induced by 5-fluorouridine | Potency, µM (series often up to 46.1 µM), most hits filed as inhibitors | 330,000 compounds, 2.3% hits | AID 504467; further: nearly all actives have a fitted effect of over 55% in size
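DMSO vehicle served as the neutral condition. Each well held 2,000 cells given 5-fluorouridine plus compound; after 16 hr at 37 °C/5% CO2, ONE-Glo was added and luciferase measured 30 min later.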
Tb PGK inh – inhibitors of T. brucei phosphoglycerate kinase; Potency, µM (titrated, usually from 57.5 µM), most hits filed as inhibitors; PGK/GAPDH coupled, Kinase-Glo luminescence, 60 min; AID 602233; 380,000 compounds, 0.043% hits; further: nearly all actives have a fitted effect of over 60% in size
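Recombinant glycosomal PGK reaction used 1,3-bisphosphoglycerate generated in-well by GAPDH (100nM final) in 100mM TEA pH 7.6, 5mM MgCl2, 0.01% Tween-20. After 60 minutes at room temperature, ATP was read by Kinase-Glo Plus luminescence end-point.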
A number is an active result; . = inactive; ? = inconclusive; / = no result given; [ ] = another dose, or the depositor's remark. Unless noted, the call rests on the fitted dose curve; in most records, active means well fitted curve in the direction sought with a large enough effect; inconclusive means small, poorly fitted or top-dose-only effect, or another doubt; inactive means no such curve, though single readings can be large; an effect the other way counts as inactive or inconclusive.

SMILES	Rango release inh	PKM2 activator	Rango-impB inh	Tb PFK inh	ELG1 repair inh	Tb PGK inh
C[C@]12c3[nH]c4ccc(Cl)cc4c3CCN1C(=O)[C@@H](CC(=O)NCCC1=CCCCC1)C[C@@H]2C(=O)N1CCOCC1	.	/	.	.	?	.
Cc1ccc(S(=O)(=O)NC(C)(C)CN2CCc3ccccc3C2)cc1	.	.	.	.	.	.
O=C1[C@@H](Oc2ccccc2)[C@@H](c2cnc3ccccc3c2)N1c1ccccc1	.	/	.	.	16µM	.
CN(C)c1ccc(/C=C2\CCC/C(=C\c3ccccc3)C2=O)cc1	?	.	?	.	?	.
O=C1C(=Cc2ccc(Br)o2)C(=O)c2ccccc21	.	.	?	?	.	7.9µM
Cc1oc(-c2ccc3c(c2)OCCO3)cc1C(=O)O	.	.	.	.	1.6µM	?
O=C(COc1ccccc1)NCC(=O)N/N=C/c1cc(Br)ccc1OCc1ccccc1	.	.	.	.	?	.
COc1ccc(S(=O)(=O)N2CCN(C(=O)c3cc(-c4ccc(Br)cc4)n[nH]3)CC2)cc1OC	.	/	.	.	23.1µM	.
COc1ccc(OC)c(S(=O)(=O)N2CCN(c3ccccc3OC)CC2)c1	.	/	.	.	.	.
Cc1cccc(OCC(=O)NCc2cc(C)nc3ccccc23)c1	.	.	.	.	15µM	.
CCCNC(=O)N(C)C[C@@H]1Oc2ncc(-c3ccncc3)cc2C(=O)N([C@H](C)CO)C[C@@H]1C	/	/	/	/	/	.
CCCCN1CCC(=O)C(C(=O)OCC)=C1C(=O)OCC	.	/	?	/	/	.
N#C/C(=C/c1ccc(Sc2nc3ccccc3[nH]2)o1)c1cccc(F)c1	?	.	?	.	18µM	.
Cc1cc(C)c(C#N)c(SCCS(=O)(=O)c2ccc(Cl)cc2)n1	.	20µM	.	.	.	.
CC(C)Oc1cccc(C2CC(=O)Nc3cc4c(cc32)OCO4)c1 (stereo not drawn)	/	/	/	/	/	.
O=C(COc1ccccc1)NNc1c2ccccc2nc2ccccc12	.	.	.	.	21µM	.
COc1cccc(OCc2cc(C3Nc4ccccc4C(=O)N3Cc3ccco3)ccc2OC)c1 (stereo not drawn)	.	7.9µM	.	.	?	.
Cc1cc(OC(C)C(=O)N2CCN(c3ccccc3)CC2)c2c(C)c(C)c(=O)oc2c1 (stereo not drawn)	.	/	.	.	16µM	.
COc1cc(NS(=O)(=O)c2ccc(C)cc2C)cc(OC)c1OC	.	?	.	.	10.3µM	.
Cc1ccccc1NC(=O)CSc1nc(COc2ccccc2)nc2ccccc12	.	.	.	.	26µM	.
CCCC1NC(C(=O)O)Cc2c1[nH]c1ccccc21 (stereo not drawn)	?	.[11.5 µM]	?	.	.	.
COc1ccc(-c2oc3ncnc(NCCCN4CCOCC4)c3c2-c2ccc(OC)cc2)cc1	.	.	.	.	16µM	.
Cc1c(F)cccc1NS(=O)(=O)c1ccc2c(c1)NC(=O)CO2	.	?	.	.	.	.
Cc1ccc(NC(=O)COc2ccc(Br)cc2CO)cc1S(=O)(=O)N1CCOCC1	.	/	.	.	21µM	.
Cc1ccc(Nc2cc(C)nc3ccc(C)cc23)cc1	.	.	.	.	8.2µM	.
SMILES	Rango release inh	PKM2 activator	Rango-impB inh	Tb PFK inh	ELG1 repair inh	Tb PGK inh
O=C1CCc2cc(S(=O)(=O)Nc3ccc(F)cc3)ccc2N1	.	/	.	.	.	.
Cc1cccc(NC(=S)NCCc2ccccc2)c1C	.	.	.	.	.	.
COc1ccc(-c2ccc(-c3noc(-c4ccccc4C)n3)c(OC)n2)cc1	6.51µM[inhibitor]	.	?	.	.	.
CCOC(=O)/C(=N\Nc1ncnc2ccccc12)c1ccc(C)cc1	.	/	.	.	?	.
COC(CN(C(=O)CCl)C(C(=O)NC1CCCCC1)c1ccccc1C)OC (stereo not drawn)	.	.	.	.	23µM	.
CCCCn1nc(C(=O)NC2CCCCCC2)c2ccccc2c1=O	.	/	.	.	18.3µM	.
COC(=O)c1ccc(C(=O)NC2CCCc3c2cnn3-c2cc(F)cc(F)c2)nc1 (stereo not drawn)	.	.	.	.	21µM	.
O=c1c2ccccc2oc2cc(Br)ccc12	.	/	.	/	/	.
O=C(Cn1c(=O)n(Cc2ccco2)c(=O)c2sc3ccccc3c21)Nc1ccccc1C(F)(F)F	/	/	/	/	/	.
CC1CCCC(NC(=O)NC(=O)CCl)C1C (stereo not drawn)	.	.	.	.	20.6µM	.
CCN(CC)S(=O)(=O)c1ccc(N2CCN(c3ccccc3O)CC2)nc1	.	/	.	.	.	.
O=C(Nc1cccc(NC(=O)c2cccs2)c1)c1ccc([N+](=O)[O-])o1	.	.	.	.	16.4µM	.
Cc1[nH]c2ccccc2c1C(=O)CN1CCN(c2ccc(Cl)cc2)CC1	.	/	.	.	.	.
CCOC(=O)N/N=C/c1c(C)c(C(=O)c2ccc(F)cc2)n2ccccc12	.	.	.	.	?	.
COc1ccc(NS(=O)(=O)c2ccc(-c3cnc(C4CC4)o3)cc2)cc1OC	.	/	.	.	1.8µM	.
Cc1cccc(N2CCN(C(=O)CCn3c(=S)[nH]c4cc5c(cc4c3=O)OCO5)CC2C)c1 (stereo not drawn)	.	.	.	.	10µM	.
CCc1nn(CC(=O)NCCN2CCN(C)CC2)c(=O)c2cc3c(OC)cccc3n12	.	/	.	.	.	.
COc1ccc(S(=O)(=O)N2CCN(c3cc(-c4ccccc4)nc4ncnn34)CC2)cc1	.	.	.	.	21µM	.
COC(=O)c1[nH]c2cccc(OC)c2c1NC(=O)CCN1CCC(C)CC1	.	.	.	.	.	.
Cc1cc(O)cc(O)c1C(=O)Cc1ccccc1	.	.	.	.	10.3µM	.
Cc1ccc(S(=O)(=O)/N=C2\C=C(Nc3ccc(O)cc3)C(=O)c3ccccc32)cc1	.	/	.	.	10µM	.
Cc1cccc(Nc2nnc(-c3ccc(C)c(S(=O)(=O)N4CCOCC4)c3)c3ccccc23)c1	/	/	/	/	/	.
CCOC(=O)C1(CCCc2ccccc2)CCN(C(=O)c2cc(C)nc(C)n2)CC1	.	.	.	.	.	.

Screening results: PubChem, National Center for Advancing Translational Sciences (NCATS)
